# Tgondii IFNg = blocks Toxoplasma gondii growth in the presence of IFN-gamma. Toxoplasma gondii growth in IFN-gamma-treated host cells; active compounds read low. activity change, negative = inhibition, % (no concentration beside the values). 69,000 compounds, 3.8% hits. AID 1259416; in the data active means activity change below about -70%, passing the limit was not always enough;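 further: host cells are HeLa cells infected with Toxoplasma gondii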
# A number is an active result; n = inactive; ! = repeats disagree. Many of the other results were omitted from the sample, so hits are more common in it than they were.
SMILES,Tgondii IFNg
O=S(=O)(c1ccccc1Cl)N1CCc2nc(-c3ccccc3)sc2C1,n
CC(C)N1CCO[C@H]2CN(C(=O)COc3ccccc3)CC[C@@H]2C1,n
COc1ccc(-c2nc(C)c(CCNC(=O)C(=O)Nc3ccccc3Cl)s2)cc1OC,n
COc1cc(OC)c(NC(=O)Nc2ccc(-c3nc(-c4ccc(C)cc4)co3)cc2)cc1Cl,-77
Cc1ccc(-c2nc(Cn3nnc(C(=O)NCc4ccc(C(C)C)cc4)c3C)c(C)o2)cc1,n
CCOc1ccccc1-c1noc(-c2nnn(Cc3nc(-c4ccccc4OC)oc3C)c2C)n1,n
CC(=O)c1cc(C(=O)NCCCN2CCCc3ccccc32)cs1,n
CN(C)CCCN(Cc1ccco1)Cc1n[nH]nc1-c1ccccc1,n
Cc1nc2ccccc2n1Cc1ccccc1,n
O=C(c1nc(-c2cccc(F)c2)n2c1CCCCC2)N1CCC2(CC1)OCCO2,n
O=c1[nH]c2ccccc2cc1CN1CC[C@@H](c2ccc3c(c2)OCO3)[C@H](O)C1,n
COc1ccc(-c2nc3c(s2)CN(S(=O)(=O)c2ccc(C)c(C)c2)CC3)cc1OC,-98.4
COc1ccc(CCN2C(=O)O[C@@H]3CN(CC(=O)O)C[C@@H]32)cc1,n
CCOC(=O)c1cnc(N2CCOCC2)nc1N,n
O=C(Nc1ccccc1)OCCCCCOC(=O)Nc1ccccc1,n
O=c1[nH]c(=O)n([C@H]2CC(O)[C@@H](CO)O2)cc1C(F)(F)F (stereo partly specified),n
O=C(c1ccccc1Cl)N1CCC2(CC1)Nc1cc(F)ccc1-n1cccc12,n
COc1ccc(Cl)cc1C(=O)NCCc1sc(-c2ccc(F)cc2)nc1C,-102
CCc1ccc(CN(C)S(=O)(=O)NCc2ccccc2)nc1,n
Cn1cc(CN2CCCC23CCN(c2ccc(C#N)cc2)CC3)cn1,n
O=S(=O)(Oc1ccc(Cl)cc1)c1csc(C(F)(F)F)c1-c1ccccc1,n
CCCC(=O)Nc1ccc2c(c1)C(=O)N(C)C[C@@H](OC)[C@H](C)CN(C(=O)c1ccccn1)[C@H](C)CO2,n
Fc1cccc(CSc2nc(NC3CCCCC3)c3ccccc3n2)c1,-76
Nc1nc(NCC2CCC(CNS(=O)(=O)c3cccc4ccccc34)CC2)nc2ccccc12 (stereo unspecified),-76.7!
Cc1ccc(C(=O)Nc2ccc(-c3nc(Cn4nc(C)cc4C)c(C)o3)cc2)cc1,n
SMILES,Tgondii IFNg
NC(=O)c1ccc(-n2cnnc2)cc1N1CCCC1,n
CCCS(=O)(=O)c1ccc2nc(NC(=O)OC)[nH]c2c1,n
CCN1C(=O)CCc2cc(NS(=O)(=O)c3c(C)cccc3Cl)ccc21,n
O=C(Cn1ncc2c(N3CCN(c4ccccn4)CC3)ncnc21)NCc1cccnc1,n
COC(=O)c1c(NCCc2ccc(Cl)cc2)c2cc(F)ccc2[nH]c1=O,-94.2
c1cc2c(cc1OCC1CCN(Cc3cc4n(n3)CCNC4)CC1)CCC2,-87
CSCCNC(=O)Nc1ccc(Cl)cc1,n
CN(Cc1ccco1)[C@H]1CN(Cc2ccco2)C[C@@H]2CCCO[C@H]21,n
O=C(O)CSc1nnc(-c2cccnc2)n1-c1ccccc1C(F)(F)F,n
CCCS(=O)(=O)N1CCC2(CCCN(c3ncccn3)C2)CC1,n
CSc1ccc(C2c3[nH]c4ccccc4c3CCN2C(=O)Cc2cccs2)cc1 (stereo unspecified),n
Cc1ccc(N2CCC3(CC2)CN(CC#N)Cc2ccccc23)nn1,n
COc1cccc(CNC(=O)Nc2ccc(-c3nc(-c4ccccc4)co3)cc2)c1,n
c1ccc(CCNCc2nc(-c3ccco3)no2)nc1,n
O=C(COC(=O)c1ccccc1NC(=O)c1ccc(Cl)cc1Cl)c1ccccc1,n
Cc1ccc(C)c(NC(=O)Cn2c(=O)cc(C(=O)N3CCc4ccccc4C3)c3ccccc32)c1,n
CC(Oc1ccccc1/C=C/c1ccccc1)C(N)=O (stereo unspecified),n
CC(C)c1cccc(NC(=O)Cn2ncc3c(N4CCN(c5ccccn5)CC4)ncnc32)c1,-92.9
O=C(Cn1ncc2c(N3CCN(c4ccccc4)CC3)ncnc21)Nc1ccc(OC(F)(F)F)cc1,n
COc1ccc(CN2CC3(COC(C(=O)N4CCCC4)C3)c3ccccc32)cc1 (stereo unspecified),-78.5
CCN(Cc1cccc(C(=O)Nc2cnn(C)c2)c1)Cc1nc(C)no1,n
Cc1ccc(C2(O)CCN(C(=O)c3ccc(-c4ncn[nH]4)cc3)CC2)nc1,n
CCN1c2cc(C)ccc2-n2cccc2C12CCN(C(=O)Nc1cc(Cl)ccc1OC)CC2,-115.5
COc1ccccc1NC(=O)Nc1ccc(-c2nc(-c3ccc(C)cc3C)co2)cc1,n
N#Cc1ccc(N2CC3(CCN(C(=O)c4cnccn4)C3)CC2=O)cc1 (stereo unspecified),n
SMILES,Tgondii IFNg
COc1ccc(CCN2CCC(Nc3nc4ccccc4n3Cc3ccc(F)cc3)CC2)cc1,-92.5!
CCN1c2cc(C)ccc2-n2cccc2C12CCN(C(=O)Nc1ccc(C)c(Cl)c1)CC2,n
OCc1cc(-c2ccc(-c3ccn[nH]3)cc2)ccn1,n
CO[C@H]1CN(C)C(=O)c2ccc(NC(=O)Nc3cc(F)ccc3F)cc2OC[C@@H](C)N(C(=O)c2ccccn2)C[C@@H]1C,-88
c1coc(-c2nc(CNC3CCC4(CCNCC4)CC3)no2)c1,n
Cc1cccc(-c2nc(Cn3nnc(C(=O)NCc4ccc(F)c(Cl)c4)c3C)c(C)o2)c1,-93
COc1ccccc1-c1nc(Cn2nnc(-c3nc(-c4ccccc4)no3)c2C)c(C)o1,n
Cc1c(Cl)cccc1NC(=O)CC(=O)N(C)Cc1csc(C(C)C)n1,n
COc1ccc(S(=O)(=O)N(C)C[C@H]2Oc3c(NC(=O)c4nc5ccccc5s4)cccc3C(=O)N([C@H](C)CO)C[C@@H]2C)cc1,n
c1ccc(-n2cc(CN3CCN(c4ncnc5ccccc45)CC3)cn2)cc1,n
COc1ccc(COc2ccc(Cc3cnc(N)nc3N)cc2OC)cc1,-77
CCN1C(=O)CCc2cc(NC(=O)CC(C)C)ccc21,n
O=C(OC1C(OC(=O)c2cccnc2)C(OC(=O)c2cccnc2)C(OC(=O)c2cccnc2)C(OC(=O)c2cccnc2)C1OC(=O)c1cccnc1)c1cccnc1 (stereo unspecified),n
O=C(c1ccc(-c2cn[nH]c2)nc1)N1CCCN(C2CCCCC2)CC1,n
COc1ccc(C(=O)NCCc2sc(-c3cccc(F)c3)nc2C)c(OC)c1,n
CN1CCC2(CCOCC2NC(=O)c2ccccc2)CC1 (stereo unspecified),n
Cc1ccc(-c2nc(NC(=O)c3cncc(-c4cccs4)c3)sc2C)cc1Cl,n
CC[C@H](CO)Nc1nc(Nc2cccc(-c3ccccn3)c2)c2ncn(C(C)C)c2n1,-79.2

# Screening data from PubChem BioAssay.
